PubChem BioAssay AID743314 (Broad Institute, 2014)
Potency and affinity values are given separately. Inconclusive results are not listed. Active and inactive are the calls of the source.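 Rule for the calls: active = fitted half-maximal concentration no higher than twice the top tested dose, in every repeat run; inconclusive = repeat runs disagree, poor fit, or flat partial inhibition; inactive = the rest.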

molecular target: Endoplasmic reticulum aminopeptidase 1 (Homo sapiens) (UniProt Q9NZ08); assay: inhibition of human ERAP1 enzyme activity – biochemical, cherry-pick, set 2, plate reader, dose response (AID 743314); settings: Recombinant ERAP1, Leu-AMC fluorescence, 60 min; series mostly up to 11 µM; activity change, negative = inhibition: at the top concentration;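 note: 0% = neutral control wells and -100% = L-leucinethiol positive control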
Sequence (Q9NZ08 whole entry, looked up): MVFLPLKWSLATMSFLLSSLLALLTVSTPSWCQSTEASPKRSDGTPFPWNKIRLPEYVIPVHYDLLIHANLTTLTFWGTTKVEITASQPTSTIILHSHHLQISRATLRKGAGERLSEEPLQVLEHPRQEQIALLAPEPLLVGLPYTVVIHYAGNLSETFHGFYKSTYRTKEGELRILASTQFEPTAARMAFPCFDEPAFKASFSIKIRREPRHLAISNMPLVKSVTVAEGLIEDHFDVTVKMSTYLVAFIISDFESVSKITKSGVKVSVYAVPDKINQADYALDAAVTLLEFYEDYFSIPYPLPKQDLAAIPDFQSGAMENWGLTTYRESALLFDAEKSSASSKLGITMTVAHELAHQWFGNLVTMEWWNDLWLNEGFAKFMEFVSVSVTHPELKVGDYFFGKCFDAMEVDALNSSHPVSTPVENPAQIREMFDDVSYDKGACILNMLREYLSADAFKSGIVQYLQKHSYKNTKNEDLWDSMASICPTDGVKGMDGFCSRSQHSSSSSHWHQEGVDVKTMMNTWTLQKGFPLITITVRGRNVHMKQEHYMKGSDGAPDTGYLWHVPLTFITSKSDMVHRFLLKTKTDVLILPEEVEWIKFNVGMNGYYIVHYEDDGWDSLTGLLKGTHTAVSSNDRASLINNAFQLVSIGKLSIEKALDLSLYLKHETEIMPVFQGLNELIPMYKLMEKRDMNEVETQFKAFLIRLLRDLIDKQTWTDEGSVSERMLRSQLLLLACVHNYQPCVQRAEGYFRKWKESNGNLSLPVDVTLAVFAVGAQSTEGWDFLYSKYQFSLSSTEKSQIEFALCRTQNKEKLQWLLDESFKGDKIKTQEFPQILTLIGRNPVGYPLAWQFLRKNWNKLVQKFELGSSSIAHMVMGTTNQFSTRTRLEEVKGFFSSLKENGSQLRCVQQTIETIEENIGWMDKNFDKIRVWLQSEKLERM

Activity change, negative = inhibition, inactive:
CCc1c(C)c2cc(Cl)c(O)c(CN3CCCC3)c2oc1=O 20.7%
Cn1cnc(C(=O)N2CCN(C(=O)OC(C)(C)C)CC2)c1C(=O)N1CCN(C(=O)OC(C)(C)C)CC1 -10.3%
COc1ccc([N+](=O)[O-])cc1NS(=O)(=O)c1cccc(C(=O)O)c1 36.7%
COc1ccc(CN(C)C[C@@H]2Oc3ccc(NS(=O)(=O)c4ccc(C)cc4)cc3C(=O)N([C@@H](C)CO)C[C@@H]2C)cc1 8.81%
CN1[C@H](C(=O)N2CCCCC2)[C@@H](CO)[C@@H]2Cn3c(ccc(/C=C/c4ccccc4)c3=O)[C@@H]21 5.94% [at 5.6 µM]
COc1ccc(NC(=O)N[C@@H]2CC[C@@H](CCn3cc(-c4ccc(F)cc4)nn3)O[C@H]2CO)cc1 32.5%
O=C(CNC(=O)OCc1ccccc1)Nc1ccc(F)cc1 -11.2%
CCc1cccc(C)c1NC(=O)c1cc(=O)[nH]c2ccc(S(=O)(=O)N3CCOCC3)cc12 2.94%
COc1ccc(CN(C)C[C@@H]2OCCCC[C@H](C)Oc3ccc(NS(=O)(=O)c4cccs4)cc3C(=O)N([C@H](C)CO)C[C@@H]2C)cc1 48.1%
C[C@@H]1CN([C@@H](C)CO)C(=O)c2cc(NC(=O)CCN3CCOCC3)ccc2O[C@H]1CN(C)S(=O)(=O)c1ccccc1 22.1%
C[C@H]1CN([C@@H](C)CO)C(=O)c2cccc(NC(=O)Nc3ccc(F)cc3)c2O[C@@H]1CN(C)C(=O)Nc1ccc2c(c1)OCO2 51%
CN1C2=NCCN2C(=O)c2cc(Cl)ccc21 -10.8%
O=C(CC1CC1)N1[C@@H](CO)[C@@H](c2ccccc2)C12CN(Cc1cc(F)ccc1F)C2 14%
